{"source": "PubChem BioAssay AID1508636", "about": "(National Center for Advancing Translational Sciences (NCATS), 2021)", "note": "Records with an inconclusive call do not appear. Unmarked numbers belong to inactive results. Active and inactive are the calls of the source. Calls follow the shape of the dose curve; as a rule, active = well fitted inhibition curve with a large enough effect; inconclusive = small, poorly fitted or top-dose-only effect; inactive = flat fitted curve, though single readings scatter. *1 amine or outer side, *2 acyl side, *3 side chain or, on linkers, in order; H or OH if unused. Where a SMILES comes first, the peptide text is derived from it. Bridges are numbered along the chain shown (N, C = ends). Roman numbers before positions name the chains, in order. [ ]: non-standard residue; d: D form. The star is where a group is joined. ξ: configuration not given here. Actinocin(9to1) = Cc1c2oc3c(C)ccc(C(=O)[*:1])c3nc-2c(C(=O)[*:2])c(N)c1=O; ξNMeV = CNC(C(=O)O)C(C)C; Cbz = O=C(OCc1ccccc1)*; Nva = CCC[CH](N)C(=O)O; ξV = CC(C)C(N)C(=O)O; Sar = CNCC(=O)O", "data": [{"target": "ATP-dependent translocase ABCB1 (Homo sapiens) (UniProt P08183)", "sequence (P08183 whole entry, looked up)": "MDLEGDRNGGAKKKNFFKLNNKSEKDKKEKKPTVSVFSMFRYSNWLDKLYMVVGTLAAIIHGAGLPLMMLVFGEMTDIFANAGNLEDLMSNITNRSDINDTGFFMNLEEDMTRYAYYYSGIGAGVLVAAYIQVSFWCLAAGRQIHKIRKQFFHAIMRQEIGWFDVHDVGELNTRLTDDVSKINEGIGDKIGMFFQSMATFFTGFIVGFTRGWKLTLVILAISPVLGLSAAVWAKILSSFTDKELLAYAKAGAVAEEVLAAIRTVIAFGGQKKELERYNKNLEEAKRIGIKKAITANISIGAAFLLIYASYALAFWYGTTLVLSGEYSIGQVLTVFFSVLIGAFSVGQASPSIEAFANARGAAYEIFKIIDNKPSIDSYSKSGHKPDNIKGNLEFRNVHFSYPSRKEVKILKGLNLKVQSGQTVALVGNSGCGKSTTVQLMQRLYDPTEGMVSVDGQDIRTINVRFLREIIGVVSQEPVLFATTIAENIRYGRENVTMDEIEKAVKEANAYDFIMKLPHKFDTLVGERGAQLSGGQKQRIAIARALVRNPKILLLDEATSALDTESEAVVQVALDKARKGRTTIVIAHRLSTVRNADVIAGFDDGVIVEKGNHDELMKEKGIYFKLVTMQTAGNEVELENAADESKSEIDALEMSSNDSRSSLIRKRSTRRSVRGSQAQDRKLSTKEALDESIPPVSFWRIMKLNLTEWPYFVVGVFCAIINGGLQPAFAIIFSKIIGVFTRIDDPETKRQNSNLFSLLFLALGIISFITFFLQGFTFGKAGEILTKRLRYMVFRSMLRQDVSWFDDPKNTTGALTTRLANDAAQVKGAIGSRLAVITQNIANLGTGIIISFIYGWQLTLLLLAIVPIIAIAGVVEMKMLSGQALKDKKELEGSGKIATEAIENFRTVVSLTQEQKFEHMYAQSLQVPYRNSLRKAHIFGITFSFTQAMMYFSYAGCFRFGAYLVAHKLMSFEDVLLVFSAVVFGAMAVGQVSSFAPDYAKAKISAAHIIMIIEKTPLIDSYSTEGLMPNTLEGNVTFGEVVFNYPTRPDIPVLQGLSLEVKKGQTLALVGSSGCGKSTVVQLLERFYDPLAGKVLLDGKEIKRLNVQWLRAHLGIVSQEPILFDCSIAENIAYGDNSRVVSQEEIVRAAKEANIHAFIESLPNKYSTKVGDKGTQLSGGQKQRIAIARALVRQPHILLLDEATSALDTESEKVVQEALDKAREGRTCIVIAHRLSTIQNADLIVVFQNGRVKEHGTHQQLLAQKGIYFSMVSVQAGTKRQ", "assay": "qHTS for characterization and localization of zebrafish homologs of the human ABCB1 multidrug transporter: P-gp overexpressing MDR-19 cells", "conditions": "MDR-19 cells overexpressing P-gp, CellTiter-Glo luminescence viability, 72 h; series mostly up to 46.1 µM", "excerpt": "The zebrafish has emerged as a potential model to study the blood-brain barrier (BBB) given its similarities with mammalian systems. However, little information has been available with regard to homologous ATP-binding cassette transporters expressed at the zebrafish BBB. Two transporters that are highly expressed at the human BBB are P-glycoprotein (P-gp, encoded by the ABCB1 gene) and ABCG2 (encoded by the ABCG2 gene). In this study, we focus on characterization of P-gp homologs in the zebrafish, which has two genes that are homologous to human ABCB1 - abcb4 and abcb5. We generated stably-transfected cell lines to determine their substrate specificities. […] Zebrafish abcb4 also colocalized with claudin 5 expression in brain endothelial cells.\nA high-throughput screen was performed as previously described on empty vector transfected cells, P-gp-overexpressing MDR-19 cells and cells transfected with full-length zebrafish abcb4 (ZF Abcb4) or abcb5 (ZF Abcb5). Briefly, cells were plated into 1536-well plates at a density of 500 cells/well in 5 uL media. P-gp substrate compounds (approximately 90) selected from our previous study were then added at varying concentrations using a 1536-head pin tool (Kalypsis, San Diego, CA) and plates were incubated at 37C in 5% CO2 for 72 h. CellTiter-Glo reagent (Promega) was dispensed into the wells, incubated for 5 min and luminescence was read on a ViewLux instrument (Perkin-Elmer).\nCytotoxic compounds were defined as those that yielded a curve class of -1.1, -1.2, -2.1, -2.2, -2.3, or -2.4, a maximum response of >50% and an AC50 of < 10 uM. All compounds from screening analysis were tested in Vector (empty vector control), MDR-19 (P-gp overexpressing), zebrafish abcb4 (ZF Abcb4) and abcb5 (ZF Abcb5) expression cell lines.\n1. Tobie D Lee, Olivia W Lee, Kyle R Brimacombe, Lu Chen, Rajarshi Guha, Sabrina Lusvarghi, Bethilehem G Tebase, Carleen Klumpp-Thomas, Robert W Robey, Suresh V Ambudkar, Min Shen, Michael M Gottesman, Matthew D Hall. A High-Throughput Screen of a Library of Therapeutics Identifies Cytotoxic Substrates of P-glycoprotein. Mol Pharmacol. 2019, Nov;96(5):629-640.", "values": [{"compound": "COc1ccc(CC2C(=O)NC(C)C(=O)N(C)C3Cc4ccc(cc4)Oc4cc(ccc4OC4OC(CO)C(O)C(O)C4O)CC(C(=O)NC(C)C(=O)NC(C)C(=O)N2C)N(C)C3=O)cc1", "note": "(stereo not given)", "Potency": "inactive"}, {"compound": "Cc1ccc(C(=O)N(CCCN)[C@@H](c2oc3cc(Cl)ccc3c(=O)c2Cc2ccccc2)C(C)C)cc1", "Potency": "13.2 µM (active)"}, {"compound": "C[C@@]12O[C@@H](C[C@]1(O)CO)n1c3ccccc3c3c4c(c5c6ccccc6n2c5c31)CNC4=O", "Potency": "8.33 µM (active)"}, {"compound": "CC(C)C[C@H](NC(=O)[C@@H](NC(=O)c1cccc(-c2ccccc2)n1)[C@@H](C)O)B(O)O", "Potency": "0.372 µM (active)"}, {"compound": "COc1cc(N2CCC(O)CC2)ccc1Nc1nc(Nc2ccccc2S(=O)(=O)C(C)C)c2[nH]cnc2n1", "Potency": "inactive"}, {"compound": "COC(C(=O)N1Cc2[nH]nc(NC(=O)c3ccc(N4CCN(C)CC4)cc3)c2C1)c1ccccc1", "note": "(stereo not given)", "Potency": "inactive"}, {"compound": "NC(=O)Nc1cc(-c2cccc(F)c2)sc1C(=O)N[C@H]1CCCNC1", "Potency": "8.33 µM (active)"}, {"compound": "CCN(CCCO)CCCOc1ccc2c(Nc3cc(CC(=O)Nc4cccc(F)c4)[nH]n3)ncnc2c1", "Potency": "inactive"}, {"compound": "CC1(C)CC[C@]2(C(=O)OC3OC(CO)C(O)C(O)C3O)CC[C@]3(C)C(=CCC4[C@@]5(C)CC[C@H](OC6OC(C(=O)O)C(O)C(O)C6O)C(CO)(CO)C5CC[C@]43C)[C@@H]2C1", "note": "(stereo not given in full)", "Potency": "inactive"}, {"compound": "O=C(NC1CCNCC1)c1[nH]ncc1NC(=O)c1c(Cl)cccc1Cl", "Potency": "inactive"}, {"compound": "C=CCn1c(=O)c2cnc(Nc3ccc(N4CCN(C)CC4)cc3)nc2n1-c1cccc(C(C)(C)O)n1", "Potency": "4.69 µM (active)"}, {"compound": "CCS(=O)(=O)c1cccc(-c2cc(C(=O)NC3CCN(C)CC3)c(C)c3[nH]c4ncc(C)cc4c23)c1", "Potency": "inactive"}, {"compound": "CC(C)(C)c1cnc(CSc2cnc(NC(=O)C3CCNCC3)s2)o1", "Potency": "24.1 µM (active)"}, {"compound": "COC[C@H](NC(=O)c1cnc(C)s1)C(=O)N[C@@H](COC)C(=O)N[C@@H](Cc1ccccc1)C(=O)[C@@]1(C)CO1", "Potency": "0.59 µM (active)"}, {"compound": "Cc1ccc(C(=O)N(CCCN)C(c2nc3cc(Cl)ccc3c(=O)n2Cc2ccccc2)C(C)C)cc1", "note": "(stereo not given)", "Potency": "14.8 µM (active)"}, {"compound": "COc1cc2ncn(-c3cc(OCc4ccccc4C(F)(F)F)c(C(N)=O)s3)c2cc1OC", "Potency": "5.4 µM (active)"}, {"compound": "CCn1c(-c2nonc2N)nc2c(C#CC(C)(C)O)ncc(OC[C@H]3CCCNC3)c21", "Potency": "inactive"}, {"compound": "CC[C@@H]1C(=O)N(C)c2cnc(Nc3ccc(C(=O)NC4CCC(N5CCN(CC6CC6)CC5)CC4)cc3OC)nc2N1C(C)C", "note": "(stereo not given in full)", "Potency": "2.35 µM (active)"}, {"compound": "CC(NCc1ccc2c(c1)nc(NC(=O)c1ccc(-c3cn[nH]c3)s1)n2CC(C)(C)O)C(C)(C)C", "note": "(stereo not given)", "Potency": "2.96 µM (active)"}, {"compound": "C/C=C1/NC(=O)C2CSSCCC=CC(CC(=O)NC(C(C)C)C(=O)N2)OC(=O)C(C(C)C)NC1=O", "note": "(stereo not given)", "Potency": "7.43 µM (active)"}, {"compound": "C#CCN(Cc1cc2c(=O)n(C)c(CN3CCN(C)CC3)nc2cc1Cl)c1ccc(C(=O)NCc2cccnc2)cc1", "Potency": "inactive"}, {"compound": "Cc1cc(Nc2cc(NC(=O)c3c(Cl)cccc3Cl)ccn2)nc(N)n1", "Potency": "13.2 µM (active)"}, {"compound": "CN(C)c1ccc(C(=C2C=CC(=[N+](C)C)C=C2)c2ccc(N(C)C)cc2)cc1", "Potency": "4.69 µM (active)"}, {"compound": "Cc1ccc(-c2ncn(-c3ccc(Nc4nccc(-c5cccc(N6CCOCC6)c5)n4)cc3)n2)cn1", "Potency": "3.72 µM (active)"}, {"compound": "CN(C)C1CCN(C(=O)c2ccc(NC(=O)Nc3nc(N4CCOCC4)nc(N4CCOCC4)n3)cc2)CC1", "Potency": "inactive"}, {"compound": "CCN(CC)Cc1ccc(C(=O)N(CCc2ccccc2OC)[C@@H]2CCNC2)cc1", "Potency": "inactive"}, {"compound": "CCCC(C=O)NC(=O)C(CC(C)C)NC(=O)C(CC(C)C)NC(=O)OCc1ccccc1", "note": "(stereo not drawn) (Cbz-Leu-Leu-[Nva]-aldehyde; configuration not given here)", "Potency": "4.18 µM (active)"}, {"compound": "C=C1CO[C@@]2(O[C@H]3CC4C5CC=C6C[C@@H](O)C[C@@H](O[C@@H]7OC[C@H](O)[C@H](O[C@@H]8OC[C@@H](O)[C@H](O)[C@H]8O)[C@H]7O[C@@H]7O[C@@H](C)[C@H](OC(C)=O)[C@@H](OC(C)=O)[C@H]7OC(C)=O)[C@]6(C)C5CC[C@]4(C)[C@@H]3[C@@H]2C)[C@@H](O)[C@H]1OC1OC(C)C(O)C(O)C1O", "note": "(stereo not given in full)", "activity change, negative = inhibition": "3.31% [at 8.96 µM]"}, {"compound": "C=CCNC1=C2CC(C)CC(OC)C(O)C(C)/C=C(\\C)C(OC(N)=O)C(OC)/C=C/C=C(\\C)C(=O)NC(=CC1=O)C2=O", "note": "(stereo not given)", "Potency": "10.5 µM (active)"}, {"compound": "CC(C)C[C@H](NC(=O)[C@H](CCc1ccccc1)NC(=O)CN1CCOCC1)C(=O)N[C@@H](Cc1ccccc1)C(=O)N[C@@H](CC(C)C)C(=O)[C@@]1(C)CO1", "Potency": "0.743 µM (active)"}, {"compound": "C[C@@H]1O[C@@H](O[C@H]2[C@@H](OC(=O)[C@]34CCC(C)(C)CC3C3=CCC5[C@@]6(C)C[C@H](O)[C@H](O[C@@H]7O[C@H](CO)[C@@H](O)[C@H](O)[C@H]7O[C@@H]7OC[C@@H](O)[C@H](O)[C@H]7O)[C@@](C)(C(=O)O)C6CC[C@@]5(C)[C@]3(C)CC4)OC[C@H](O)[C@@H]2O)[C@H](O)[C@H](O)[C@H]1O[C@@H]1OC[C@@H](O)[C@H](O)[C@H]1O", "note": "(stereo not given in full)", "activity change, negative = inhibition": "-1.44% [at 8.96 µM]"}, {"compound": "COc1cc(C(=O)NC2CCN(C)CC2)ccc1Nc1ncc2c(n1)N(C1CCCC1)CC(F)(F)C(=O)N2C", "Potency": "3.32 µM (active)"}, {"compound": "CC1(C)CC(NC(=O)C(=O)Nc2ccc(Br)cc2)CC(C)(C)N1", "Potency": "inactive"}, {"compound": "CCc1cccc(CC)c1NC(=O)N1Cc2[nH]nc(NC(=O)c3ccc(N4CCN(C)CC4)cc3)c2C1", "Potency": "inactive"}, {"compound": "Cc1c2oc3c(C)ccc(C(=O)N[C@@H]4C(=O)NC(C(C)C)C(=O)N5CCC[C@H]5C(=O)N(C)CC(=O)N(C)C(C(C)C)C(=O)O[C@@H]4C)c3nc-2c(C(=O)N[C@@H]2C(=O)NC(C(C)C)C(=O)N3CCC[C@H]3C(=O)N(C)CC(=O)N(C)C(C(C)C)C(=O)O[C@@H]2C)c(N)c1=O", "note": "(stereo not given in full) (I: T[ξV]P[Sar][ξNMeV] / II: T[ξV]P[Sar][ξNMeV]; ester I:1-I:C, II:1-II:C; linker I:N-II:N via Actinocin(9to1))", "Potency": "0.469 µM (active)"}, {"compound": "CC(=O)C1(O)Cc2c(O)c3c(c(O)c2C(OC2CC(N)C(O)C(C)O2)C1)C(=O)c1c(O)cccc1C3=O", "note": "(stereo not given)", "Potency": "0.148 µM (active)"}, {"compound": "CN(c1ncccc1CNc1nc(Nc2ccc3c(c2)CC(=O)N3)ncc1C(F)(F)F)S(C)(=O)=O", "Potency": "18.7 µM (active)"}, {"compound": "CCC(C)C(=O)OC1CC(O)C23C4OCC5(C(O)CC2C1(C)C(O)O4)C3C(=O)C(O)C1(C)C(O)(c2ccoc2)CC2OC251", "note": "(stereo not given)", "Potency": "inactive"}, {"compound": "CC(C)C[C@@H](C=O)NC(=O)[C@H](CC(C)C)NC(=O)[C@H](CC(C)C)NC(=O)OCc1ccccc1", "note": "(Cbz-Leu-Leu-Leu-aldehyde)", "Potency": "3.72 µM (active)"}, {"compound": "C[C@@H](Oc1cc(-n2cnc3ccc(CN4CCN(C)CC4)cc32)sc1C(N)=O)c1ccccc1C(F)(F)F", "Potency": "0.469 µM (active)"}]}]}
